Drawing on paper PMC13541613, “GHT-SELEX demonstrates unexpectedly high intrinsic sequence specificity and complex DNA binding of many human transcription factors”, this text covers binding signal for 37 sequences.

What all share (assay): HT-SELEX; 20 mM HEPES pH 7, 140 mM KCl, 5 mM NaCl, 1 mM K2HPO4, 2 mM MgSO4, 100 uM EGTA, ZnSO4, 0.1% Tween20; room temperature, 1 h; high values mean tight binding
Common to all, as to settings: protein: ivt; tags: eGFP (N-terminal); dsDNA, one strand shown

One experiment concerns the target ZNF721 full-length (Homo sapiens, UniProt Q8TF20-2 1-923). An outline of the steps: (§1)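 A tagged transcription factor, either full-length or its DNA-binding-domain fragment, was made in HEK293 lysate or cell-free extract, immobilised on beads and incubated with a randomized 40-base DNA library for 1 h at room temperature in HEPES/KCl low-stringency buffer containing Tween20. Washed beads were heat-eluted, and the bound DNA was PCR-amplified over successive cycles and Illumina-sequenced at ~3 million 60 bp reads per sample. The binding signal is the relative k-mer count in selected reads, where a higher value means tighter binding.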

The next experiment deals with ZNF721 DBD1 (Homo sapiens, UniProt Q8TF20-2 29-461). An outline of the steps: as §1
Sequence of ZNF721 DBD1 (Q8TF20 17-449): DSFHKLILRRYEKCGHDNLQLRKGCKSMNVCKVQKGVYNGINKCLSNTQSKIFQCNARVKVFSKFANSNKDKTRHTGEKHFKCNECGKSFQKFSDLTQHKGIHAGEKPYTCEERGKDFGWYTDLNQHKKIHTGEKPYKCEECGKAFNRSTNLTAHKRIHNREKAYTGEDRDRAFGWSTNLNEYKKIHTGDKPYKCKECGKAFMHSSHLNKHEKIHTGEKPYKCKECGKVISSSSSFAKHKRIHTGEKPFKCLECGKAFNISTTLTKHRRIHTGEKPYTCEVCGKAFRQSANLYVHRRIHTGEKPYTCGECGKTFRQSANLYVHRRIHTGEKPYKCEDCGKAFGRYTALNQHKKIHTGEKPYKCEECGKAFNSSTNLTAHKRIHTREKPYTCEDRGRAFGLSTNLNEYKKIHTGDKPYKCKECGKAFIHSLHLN
In another experiment the target is ZNF721 DBD2 (Homo sapiens, UniProt Q8TF20-2 395-923). An outline of the steps:
as §1

Sequence of ZNF721 full-length (Q8TF20 other isoform, or with tags, fused parts or gaps): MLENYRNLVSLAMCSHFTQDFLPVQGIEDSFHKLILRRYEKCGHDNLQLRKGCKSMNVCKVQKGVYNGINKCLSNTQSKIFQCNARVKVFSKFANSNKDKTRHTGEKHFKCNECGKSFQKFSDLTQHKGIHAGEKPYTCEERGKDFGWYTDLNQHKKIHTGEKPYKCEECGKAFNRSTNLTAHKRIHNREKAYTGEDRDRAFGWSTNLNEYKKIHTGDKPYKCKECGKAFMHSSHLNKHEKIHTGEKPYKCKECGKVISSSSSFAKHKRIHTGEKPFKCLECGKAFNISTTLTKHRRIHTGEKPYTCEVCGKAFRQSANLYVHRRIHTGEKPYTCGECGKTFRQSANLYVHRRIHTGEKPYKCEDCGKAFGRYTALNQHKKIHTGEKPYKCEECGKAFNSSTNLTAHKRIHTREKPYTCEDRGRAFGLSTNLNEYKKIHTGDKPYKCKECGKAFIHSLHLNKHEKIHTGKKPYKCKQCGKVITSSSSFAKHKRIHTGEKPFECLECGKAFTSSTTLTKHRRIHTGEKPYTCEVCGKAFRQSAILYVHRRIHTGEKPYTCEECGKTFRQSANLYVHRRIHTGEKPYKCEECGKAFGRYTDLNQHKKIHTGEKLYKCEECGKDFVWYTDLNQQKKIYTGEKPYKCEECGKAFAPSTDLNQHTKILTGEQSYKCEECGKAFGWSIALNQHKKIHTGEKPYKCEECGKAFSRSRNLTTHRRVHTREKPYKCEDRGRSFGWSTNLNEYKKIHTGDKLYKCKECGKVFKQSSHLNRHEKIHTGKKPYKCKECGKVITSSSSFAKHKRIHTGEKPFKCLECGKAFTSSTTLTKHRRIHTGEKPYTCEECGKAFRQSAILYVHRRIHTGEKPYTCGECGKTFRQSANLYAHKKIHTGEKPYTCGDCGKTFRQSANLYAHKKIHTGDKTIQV
Sequence of ZNF721 DBD2 (Q8TF20 383-911): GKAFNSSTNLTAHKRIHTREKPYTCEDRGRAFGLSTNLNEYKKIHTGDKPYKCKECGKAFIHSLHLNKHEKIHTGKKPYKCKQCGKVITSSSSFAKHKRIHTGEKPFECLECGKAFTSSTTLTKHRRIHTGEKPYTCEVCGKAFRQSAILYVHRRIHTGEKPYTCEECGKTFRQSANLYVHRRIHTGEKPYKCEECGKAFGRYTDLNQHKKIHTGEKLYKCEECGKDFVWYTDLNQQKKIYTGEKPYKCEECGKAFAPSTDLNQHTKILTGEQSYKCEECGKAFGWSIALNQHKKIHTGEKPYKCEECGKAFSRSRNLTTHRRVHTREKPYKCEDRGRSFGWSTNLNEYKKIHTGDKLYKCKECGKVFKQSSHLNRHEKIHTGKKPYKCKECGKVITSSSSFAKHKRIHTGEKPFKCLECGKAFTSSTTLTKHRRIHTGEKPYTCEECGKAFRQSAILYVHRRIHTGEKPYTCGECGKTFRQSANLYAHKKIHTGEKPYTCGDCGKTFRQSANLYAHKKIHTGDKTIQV

Consider CCCGCGCCCC, for which the figures for the binding signal with ZNF721 full-length, with ZNF721 DBD1 and in the experiment with ZNF721 DBD2 were 0.146 relative 10-mer count, 0.00505 relative 10-mer count and 0.0018 relative 10-mer count, respectively.

As to AAAGCTGCAC, the figures for the binding signal with ZNF721 full-length, with ZNF721 DBD1 and with ZNF721 DBD2 were 0.11 relative 10-mer count, 0.0548 relative 10-mer count and 0.0024 relative 10-mer count, respectively.

As to AAAAAAGCTA, the values for the binding signal with ZNF721 full-length, with ZNF721 DBD1 and with ZNF721 DBD2 were 0.489 relative 10-mer count, 0.222 relative 10-mer count and 0.00276 relative 10-mer count, respectively.

As for CCCTCCCCAC, the results for the binding signal in the experiment with ZNF721 full-length, in the experiment with ZNF721 DBD1 and with ZNF721 DBD2 were 0.217 relative 10-mer count, 0.00977 relative 10-mer count and 0.00863 relative 10-mer count, respectively.

With CCGCCCACCA, the binding signal in the experiment with ZNF721 full-length was found to be 0.143 relative 10-mer count; in the experiment with ZNF721 DBD1 it was 0.00477 relative 10-mer count; in the experiment with ZNF721 DBD2, 0.00156 relative 10-mer count.

Turning to CCACCACCCG, the binding signal worked out at 0.131 relative 10-mer count in the experiment with ZNF721 full-length, 0.00564 relative 10-mer count with ZNF721 DBD1 and 0.00467 relative 10-mer count with ZNF721 DBD2.

On to GAAAAAAAAA, for which the binding signal with ZNF721 full-length was found to be 0.142 relative 10-mer count; with ZNF721 DBD1 it was 0.0136 relative 10-mer count; in the experiment with ZNF721 DBD2 it was 0.0513 relative 10-mer count.

For CCCTCCCACC, the binding signal came out at 0.265 relative 10-mer count with ZNF721 full-length, 0.0161 relative 10-mer count with ZNF721 DBD1 and 0.00755 relative 10-mer count in the experiment with ZNF721 DBD2.

With CAAAAAGCAG, the binding signal in the experiment with ZNF721 full-length was 0.159 relative 10-mer count; with ZNF721 DBD1 it was 0.00156 relative 10-mer count; with ZNF721 DBD2 it was 0.172 relative 10-mer count.

Regarding AGCGTATCCA, the binding signal with ZNF721 full-length turned out to be 0.221 relative 10-mer count; in the experiment with ZNF721 DBD1 it was 0.0368 relative 10-mer count; with ZNF721 DBD2, 0.31 relative 10-mer count.

As to CCCCCCCCGC, the figures for the binding signal with ZNF721 full-length, with ZNF721 DBD1 and in the experiment with ZNF721 DBD2 were 0.151 relative 10-mer count, 0.00399 relative 10-mer count and 0.0024 relative 10-mer count, respectively.

As for CCCCTCCCCC, the binding signal in the experiment with ZNF721 full-length came out at 0.337 relative 10-mer count; in the experiment with ZNF721 DBD1 it was 0.0145 relative 10-mer count; in the experiment with ZNF721 DBD2, 0.00443 relative 10-mer count.

Consider CCTCCACCAC, for which the binding signal in the experiment with ZNF721 full-length turned out to be 0.116 relative 10-mer count; with ZNF721 DBD1 it was 0.00564 relative 10-mer count; with ZNF721 DBD2, 0.00923 relative 10-mer count.

Take CCCACCCCCG: the binding signal with ZNF721 full-length was 0.214 relative 10-mer count; with ZNF721 DBD1, 0.00771 relative 10-mer count; in the experiment with ZNF721 DBD2 it was 0.00264 relative 10-mer count.

Turning to CCCCCTCCCC, the results for the binding signal with ZNF721 full-length, with ZNF721 DBD1 and with ZNF721 DBD2 were 0.331 relative 10-mer count, 0.0149 relative 10-mer count and 0.00455 relative 10-mer count, respectively.

As to AGGGTATCCA, the figures for the binding signal with ZNF721 full-length, with ZNF721 DBD1 and with ZNF721 DBD2 were 0.133 relative 10-mer count, 0.00858 relative 10-mer count and 0.224 relative 10-mer count, respectively.

As for CACCACCGCC, the binding signal with ZNF721 full-length turned out to be 0.103 relative 10-mer count; in the experiment with ZNF721 DBD1 it was 0.00454 relative 10-mer count; with ZNF721 DBD2, 0.00324 relative 10-mer count.

CCACCCAACC: the binding signal with ZNF721 full-length came out at 0.151 relative 10-mer count; in the experiment with ZNF721 DBD1, 0.00674 relative 10-mer count; in the experiment with ZNF721 DBD2 it was 0.00551 relative 10-mer count.

With CCCACCTACC, the binding signal with ZNF721 full-length is 0.111 relative 10-mer count; with ZNF721 DBD1, 0.00573 relative 10-mer count; with ZNF721 DBD2 it was 0.00659 relative 10-mer count.

Regarding CTCCCCCCCA, the values for the binding signal with ZNF721 full-length, with ZNF721 DBD1 and in the experiment with ZNF721 DBD2 were 0.117 relative 10-mer count, 0.005 relative 10-mer count and 0.00587 relative 10-mer count, respectively.

Turning to GGGGGAGGGA, the binding signal with ZNF721 full-length was 0.151 relative 10-mer count; with ZNF721 DBD1 it was 0.00936 relative 10-mer count; with ZNF721 DBD2, 0.00384 relative 10-mer count.

Consider CACCCCCACC, for which the binding signal in the experiment with ZNF721 full-length is 0.308 relative 10-mer count; in the experiment with ZNF721 DBD1, 0.0129 relative 10-mer count; with ZNF721 DBD2, 0.0102 relative 10-mer count.

Turning to CCACCCCCCA, the binding signal in the experiment with ZNF721 full-length was determined as 0.272 relative 10-mer count; with ZNF721 DBD1 it was 0.0103 relative 10-mer count; with ZNF721 DBD2, 0.00443 relative 10-mer count.

For the sequence AAAAGCTGCA, the figures for the binding signal with ZNF721 full-length, with ZNF721 DBD1 and in the experiment with ZNF721 DBD2 were 0.114 relative 10-mer count, 0.0533 relative 10-mer count and 0.00312 relative 10-mer count, respectively.

Regarding CAAAACAGCA, the binding signal is 0.21 relative 10-mer count with ZNF721 full-length, 0.00119 relative 10-mer count with ZNF721 DBD1 and 0.205 relative 10-mer count in the experiment with ZNF721 DBD2.

For the sequence AGAAAAAACA, the binding signal with ZNF721 full-length is 0.12 relative 10-mer count; in the experiment with ZNF721 DBD1 it was 0.00211 relative 10-mer count; in the experiment with ZNF721 DBD2, 0.0902 relative 10-mer count.

Regarding CCCACCCCCA, the results for the binding signal with ZNF721 full-length, in the experiment with ZNF721 DBD1 and with ZNF721 DBD2 were 0.28 relative 10-mer count, 0.0118 relative 10-mer count and 0.00647 relative 10-mer count, respectively.

For the sequence TCCCCCCCCA, the binding signal with ZNF721 full-length amounted to 0.116 relative 10-mer count; in the experiment with ZNF721 DBD1 it was 0.005 relative 10-mer count; in the experiment with ZNF721 DBD2, 0.00264 relative 10-mer count.

On to GGAGGGGGGA, for which the binding signal with ZNF721 full-length was determined as 0.131 relative 10-mer count; with ZNF721 DBD1, 0.00601 relative 10-mer count; with ZNF721 DBD2, 0.00336 relative 10-mer count.

On to CCCCACCATC, for which the binding signal was determined as 0.111 relative 10-mer count in the experiment with ZNF721 full-length, 0.00477 relative 10-mer count in the experiment with ZNF721 DBD1 and 0.00563 relative 10-mer count with ZNF721 DBD2.

As for CCCACCACCG, the binding signal with ZNF721 full-length amounted to 0.12 relative 10-mer count; with ZNF721 DBD1, 0.00514 relative 10-mer count; with ZNF721 DBD2 it was 0.00503 relative 10-mer count.

With CACGCCCCCC, the binding signal amounted to 0.123 relative 10-mer count in the experiment with ZNF721 full-length, 0.00454 relative 10-mer count with ZNF721 DBD1 and 0.00635 relative 10-mer count with ZNF721 DBD2.

Consider CCCCCTCGCC, for which the binding signal was 0.123 relative 10-mer count in the experiment with ZNF721 full-length, 0.0061 relative 10-mer count with ZNF721 DBD1 and 0.00288 relative 10-mer count with ZNF721 DBD2.

For CCTGCCCCCC, the binding signal with ZNF721 full-length was determined as 0.103 relative 10-mer count; with ZNF721 DBD1 it was 0.00454 relative 10-mer count; with ZNF721 DBD2, 0.00132 relative 10-mer count.

As for AACAAAAAAG, the values for the binding signal in the experiment with ZNF721 full-length, in the experiment with ZNF721 DBD1 and in the experiment with ZNF721 DBD2 were 0.106 relative 10-mer count, 0.00927 relative 10-mer count and 0.0439 relative 10-mer count, respectively.

Consider ACCCCGCCAC, for which the binding signal in the experiment with ZNF721 full-length turned out to be 0.107 relative 10-mer count; with ZNF721 DBD1 it was 0.00482 relative 10-mer count; with ZNF721 DBD2, 0.00264 relative 10-mer count.

CCACCCACCA: the binding signal in the experiment with ZNF721 full-length was 0.237 relative 10-mer count; in the experiment with ZNF721 DBD1, 0.00977 relative 10-mer count; in the experiment with ZNF721 DBD2, 0.00791 relative 10-mer count.
